Measured values: the supplement of paper PMC13380429

Columns and labels:
[1] = test system: Vero E6 infected with SARS-CoV-2; assay: morphology score (similarity to uninfected cells); higher = more like uninfected cells; settings: 24 h
[2] = test system: Vero E6 infected with SARS-CoV-2; assay: SARS-CoV-2 infection rate relative to infected DMSO; higher = more infection, active = 60 or less; settings: 24 h

For `COc1cccc(CCc2ccccc2OCC[C@@H]2C[C@@H](O)CN2C)c1` (10 µM), the morphology score [1] was 0.533 and the SARS-CoV-2 infection rate [2] was 54.5% (active).
`CC(=O)O[C@H]1C[C@@H]2CC[C@@H]3[C@H](CC[C@@]4(C)[C@H]3C[C@H]([N+]3(C)CCCCC3)[C@@H]4OC(C)=O)[C@@]2(C)C[C@@H]1[N+]1(C)CCCCC1` [pancuronium] (10 µM) was tested, and the morphology score [1] was 0.254 and the SARS-CoV-2 infection rate [2] was 102% (inactive).
`COCCNC(=O)COc1ccc(OCCNC[C@H](O)COc2ccccc2)cc1` (10 µM) was tested, and the morphology score [1] was 0.0156 and the SARS-CoV-2 infection rate [2] was 102% (inactive).
`CS(=O)(=O)c1ccc(-c2cnc(NCc3ccco3)n3cnnc23)cc1` (10 µM) was tested, and the morphology score [1] was 0.197 and the SARS-CoV-2 infection rate [2] was 83% (inactive).
With `Clc1ccccc1C(c1ccccc1)(c1ccccc1)n1cccn1` (10 µM) the morphology score [1] was 0.0967 and the SARS-CoV-2 infection rate [2] was 100% (inactive).
In the case of `CN(C)CC[C@@](O)(c1ccccc1)c1ccccc1Cl` [clofedanol] (10 µM), the morphology score [1] is reported as -0.0705 and the SARS-CoV-2 infection rate [2] is reported as 110% (inactive).
`N#C[C@H](O[C@@H]1O[C@H](CO[C@@H]2O[C@H](CO)[C@@H](O)[C@H](O)[C@H]2O)[C@@H](O)[C@H](O)[C@H]1O)c1ccccc1` [amygdalin] (10 µM) was tested, and the morphology score [1] was 0.155 and the SARS-CoV-2 infection rate [2] was 106% (inactive).
With `CC/C(=C(/CC)c1ccc(O)cc1)c1ccc(O)cc1` [diethylstilbestrol] (10 µM) the morphology score [1] was -0.0992 and the SARS-CoV-2 infection rate [2] was 102% (inactive).
For `NC(=O)c1cnccn1` [pyrazinamide] (10 µM), the morphology score [1] was 0.0672 and the SARS-CoV-2 infection rate [2] was 110% (inactive).
For `NS(=O)(=O)NCCNc1nonc1/C(=N/O)Nc1ccc(F)c(Br)c1` (10 µM), the morphology score [1] was 0.162 and the SARS-CoV-2 infection rate [2] was 112% (inactive).
For `COc1c(N2CCNC(C)C2)c(F)cc2c(=O)c(C(=O)O)cn(C3CC3)c12` (centres undefined) [gatifloxacin] (10 µM), the morphology score [1] was 0.0682 and the SARS-CoV-2 infection rate [2] was 104% (inactive).
`COc1cc2ncnc(Nc3cccc(Cl)c3F)c2cc1OC(=O)N1CCN(C)C[C@H]1C` (10 µM) was tested, and the morphology score [1] was -0.178 and the SARS-CoV-2 infection rate [2] was 114% (inactive).
With `O=C(O)c1ccc2nc(-c3cc(Cl)cc(Cl)c3)oc2c1` [tafamidis-meglumine] (10 µM) the morphology score [1] was 0.242 and the SARS-CoV-2 infection rate [2] was 90.5% (inactive).
`Clc1ccc(COC(Cn2ccnc2)c2ccc(Cl)cc2Cl)cc1` (centres undefined) [econazole] (10 µM) was tested, and the morphology score [1] was -0.225 and the SARS-CoV-2 infection rate [2] was 101% (inactive).
In the case of `CS(=O)(=O)c1ccc([C@@H](O)[C@@H](CO)NC(=O)C(Cl)Cl)cc1` [thiamphenicol] (10 µM), the morphology score [1] is reported as -0.172 and the SARS-CoV-2 infection rate [2] is reported as 118% (inactive).
`Clc1ccc(CCCOCCCN2CCCCC2)cc1` [pitolisant] (10 µM) was tested, and the morphology score [1] was 0.243 and the SARS-CoV-2 infection rate [2] was 81% (inactive).
For `C[C@H](Cc1cc2c(c(C(N)=O)c1)N(CCCO)CC2)NCCOc1ccccc1OCC(F)(F)F` [silodosin] (10 µM), the morphology score [1] was -0.144 and the SARS-CoV-2 infection rate [2] was 106% (inactive).
`O=c1c2ccccc2[se]n1-c1ccccc1` [ebselen] (10 µM) was tested, and the morphology score [1] was 0.34 and the SARS-CoV-2 infection rate [2] was 84% (inactive).
In the case of `Cc1cc(Nc2nc(N[C@@H](C)c3ncc(F)cn3)ncc2Cl)[nH]n1` (10 µM), the morphology score [1] is reported as 0.046 and the SARS-CoV-2 infection rate [2] is reported as 108% (inactive).
With `Cc1cc(=O)[nH]c(=S)[nH]1` [methylthiouracil] (10 µM) the morphology score [1] was 0.0905 and the SARS-CoV-2 infection rate [2] was 104% (inactive).
For `c1ccc(N2CCN(Cc3nc4ccccc4[nH]3)CC2)nc1` (10 µM), the morphology score [1] was 0.136 and the SARS-CoV-2 infection rate [2] was 104% (inactive).
With `COc1ccc(-c2oc3c(CC=C(C)C)c(O[C@@H]4O[C@H](CO)[C@@H](O)[C@H](O)[C@H]4O)cc(O)c3c(=O)c2O[C@@H]2O[C@@H](C)[C@H](O)[C@@H](O)[C@H]2O)cc1` [icariin] (10 µM) the morphology score [1] was 0.141 and the SARS-CoV-2 infection rate [2] was 106% (inactive).
In the case of `O=C1c2ccccc2C(=O)C1c1ccccc1` [phenindione] (10 µM), the morphology score [1] is reported as -0.000221 and the SARS-CoV-2 infection rate [2] is reported as 106% (inactive).
With `CCc1cccc(CC)c1NC(=O)CN(CC(=O)O)CC(=O)O` [etifenin] (10 µM) the morphology score [1] was 0.115 and the SARS-CoV-2 infection rate [2] was 109% (inactive).
In the case of `C[C@H](CCC(=O)O)[C@H]1CC[C@H]2[C@@H]3CC[C@@H]4C[C@H](O)CC[C@]4(C)[C@H]3C[C@H](O)[C@]12C` [deoxycholic-acid] (10 µM), the morphology score [1] is reported as 0.0921 and the SARS-CoV-2 infection rate [2] is reported as 104% (inactive).
In the case of `NC(=O)c1cccc2cn(-c3ccc([C@@H]4CCCNC4)cc3)nc12` [niraparib] (0.833333 µM), the morphology score [1] is reported as 0.0643 and the SARS-CoV-2 infection rate [2] is reported as 102% (inactive).
`NC[C@H]1O[C@H](O[C@H]2[C@H](O)[C@@H](O[C@H]3O[C@H](CO)[C@@H](O)[C@H](N)[C@H]3O)[C@H](N)C[C@@H]2N)[C@H](N)C[C@@H]1O` [tobramycin] (10 µM) was tested, and the morphology score [1] was 0.095 and the SARS-CoV-2 infection rate [2] was 113% (inactive).
